Laboratory results as given in PubChem BioAssay AID651725 (National Center for Advancing Translational Sciences (NCATS), 2012).
The whole screen tested about 360,000 compounds, of which about 2,000 (0.56%) were called active. Another 2% or so got no clear call; they are omitted. Cut-off read from the data, not from the text of the source: active = activity change below about -65%; inconclusive = mostly about -30% to -63%; inactive = weaker than that. Only a selection was taken, and actives are over-represented in it overall.

Target: Homeobox protein SIX1 (Homo sapiens) + Protein phosphatase EYA2 (Homo sapiens) (UniProt Q15475+O00167)
Sequence (O00167 whole entry, looked up): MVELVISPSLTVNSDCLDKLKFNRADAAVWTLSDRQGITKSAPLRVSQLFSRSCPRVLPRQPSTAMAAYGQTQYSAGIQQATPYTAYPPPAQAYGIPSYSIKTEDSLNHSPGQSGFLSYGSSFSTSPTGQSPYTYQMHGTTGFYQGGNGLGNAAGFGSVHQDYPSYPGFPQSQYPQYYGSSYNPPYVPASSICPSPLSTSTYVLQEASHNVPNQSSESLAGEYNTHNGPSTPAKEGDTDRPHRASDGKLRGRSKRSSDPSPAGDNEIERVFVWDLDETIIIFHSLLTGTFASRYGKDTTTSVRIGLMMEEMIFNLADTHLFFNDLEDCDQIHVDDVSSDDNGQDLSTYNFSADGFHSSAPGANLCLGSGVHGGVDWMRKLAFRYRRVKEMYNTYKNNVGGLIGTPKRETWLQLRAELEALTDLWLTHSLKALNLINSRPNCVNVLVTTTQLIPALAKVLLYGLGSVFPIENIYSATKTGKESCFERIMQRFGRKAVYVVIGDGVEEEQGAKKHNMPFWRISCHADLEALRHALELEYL
Sequence (Q15475 whole entry, looked up): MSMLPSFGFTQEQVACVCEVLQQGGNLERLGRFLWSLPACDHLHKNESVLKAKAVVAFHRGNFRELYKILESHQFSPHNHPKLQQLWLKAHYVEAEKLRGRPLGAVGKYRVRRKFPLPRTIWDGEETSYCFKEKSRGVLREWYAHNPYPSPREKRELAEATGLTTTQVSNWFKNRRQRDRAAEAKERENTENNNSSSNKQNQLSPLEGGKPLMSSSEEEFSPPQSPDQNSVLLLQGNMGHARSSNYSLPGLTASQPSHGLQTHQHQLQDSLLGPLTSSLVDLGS
Test: qHTS Assay for Inhibitors of the Six1/Eya2 Interaction
Details: AlphaScreen GST-Six1/His-Eya2 binding, biochemical; hits give low values
Description: Its expression is low or undetectable in normal adult breast tissue but the gene is over-expressed in 50% of primary breast tumors and 90% of metastatic lesions. […] Similar to Six1, Eya2 is also not expressed in most normal adult tissues, but is reexpressed in cancers. The Six1-Eya interaction is essential for proliferation during embryonic development, and both Six1 and Eya2 have been independently implicated in the same types of cancer. Because Six1 and Eya2 are embryonic genes with little expression in adult tissues, inhibitors of their expression/activity are likely to have limited side effects. Our goal is to identify inhibitors of the Six1/Eya interaction for potential cancer therapy. To this end, we have developed a homogenous AlphaScreen assay targeting the Six1/Eya interaction. We performed a large scale HTS of the Molecular Libraries Small Molecule Repository (MLSMR) to identify inhibitors of the Six1/Eya interaction as potential anti-cancer therapeutics. Compounds identified can also be used as chemical probes to better understand the biological functions of Six1 and Eya. NIH Chemical Genomics Center [NCGC] NIH Molecular Libraries Probe Centers Network [MLPCN] MLPCN Grant: DA033147 Assay Submitter (PI): Rui Zhao, University of Colorado Denver
The first step of the 5 uL AlphaScreen assay is to dispense assay buffer (50 mM Tris, pH 8.0, 300 mM NaCl, 0.05% BSA, 0.02% Tween 20, 1 mM TCEP) into a Greiner 1536 white solid bottom microtiter plate (789175-F). Five microliters is added to Column 1, 4 uL is added to Column 2 and 3 uL is added to Columns 3 through 48. A 5X protein solution (250 nM GST-Six1 protein + 500 nM His-tagged Eya2 protein) is mixed and 1 uL is dispensed to Columns 3-48. Using a 1536 pintool, 23 nL of compound is transferred to the assay plate. A solution of 5X AlphaScreen beads is mixed (50 ug/mL Glutathione linked donor beads + Nickel chelated acceptor beads) and 1 uL is dispensed to Columns 2-48. The assay plate is incubated for one hour, with a lid, at 37 deg C in the dark. The plate is read using a Perkin Elmer Envision using an AlphaScreen protocol.
% is set by controls: 0 for no effect and ±100 for the full control effect.

SMILES | activity change
O=C(COc1ccccc1F)Nc1nc(-c2ccccn2)cs1 | -84.1% (active)
CC(C)c1ccc(Cc2nnc(NCCCO)[nH]c2=O)cc1 | 4.24% (inactive)
Cc1nn(Cc2ccccc2Cl)c(C)c1NC(=O)Cn1nc([N+](=O)[O-])c(Cl)c1C | -0.78% (inactive)
N#Cc1ccc(OCC(=O)Nc2nc(-c3ccccn3)cs2)cc1 | -90% (active)
CCc1c(-c2ccc(F)cc2)ncn1Cc1cccc(-c2ccccc2)c1 | -29.6% (inactive)
C/C(=N/NC(=O)c1ccn(C)n1)c1ccncc1 | 5.19% (inactive)
CC(=O)N1CCCc2cc(S(=O)(=O)N3CCCC(C(=O)N4CCN(c5cccc(Cl)c5)CC4)C3)ccc21 (configuration not stated) | -12.9% (inactive)
COc1ccc(C(C)(C)C)cc1NC(=O)CN(C)C1=NS(=O)(=O)c2ccccc21 | 4.86% (inactive)
CC1(C(=O)NCc2ccccc2)CSCC(=O)N1CCCN1CCOCC1 (configuration not stated) | -1.18% (inactive)
O=C(Nc1ccccc1)Oc1cccc2cccnc12 | -91.9% (active)
Oc1cccc(/C=N/Nc2ccc(Cl)nn2)c1O | -85.5% (active)
Cc1cccc(-n2cnc(C(=O)NNC(=S)Nc3ccccc3)c2)n1 | -90.4% (active)
O=S1(=O)CC(N2CCSCC2)CN1Cc1cn(Cc2cccc(Cl)c2)nn1 (configuration not stated) | 0.627% (inactive)
COc1ccc(NC(=O)CCCNC(=O)Cn2cnc3sc4c(c3c2=O)CCCC4)cc1OC | -5.21% (inactive)
COC(=O)[C@]12CCCCC=C1N(CCC1=CCCCC1)C(=O)[C@H](CC(=O)N1CCSCC1)C2 | -5.23% (inactive)
COc1cc(/C=N/NC(=O)c2cccnc2)ccc1OC(=O)c1cccc(Br)c1 | -6.91% (inactive)
FC(F)(F)c1cccc(-c2nc3ccccc3n2C(c2ccccc2)c2nc3ccccc3[nH]2)c1 (configuration not stated) | -13.3% (inactive)
Cc1cc(C)nc(N/N=C/c2c(CO)cnc(C)c2O)n1 | -75.1% (active)
CCc1ccc(Oc2coc3cc(OC(=O)c4cc5ccccc5oc4=O)ccc3c2=O)cc1 | -6.39% (inactive)
C[C@H]1CN([C@@H](C)CO)C(=O)CCCn2nncc2CO[C@@H]1CN(C)Cc1ccc(Oc2ccccc2)cc1 | 13.9% (inactive)
CCc1ccc(-c2cc(C)no2)cc1S(=O)(=O)NCCc1ccc(S(N)(=O)=O)cc1 | -4.17% (inactive)
C/C(=N\NC(=O)Cc1ccc(Cl)cc1)c1ccccn1 | -85.5% (active)

SMILES | activity change
Cc1cc(=O)oc2cc(OCC(=O)N3CCN(c4ccc(F)cc4)CC3)c(Cl)cc12 | 3.08% (inactive)
COc1ccc2c(c1)CCCO[C@]21O[C@H](CCO)C[C@H](O)[C@H]1O | 6.3% (inactive)
CCCC(C(=O)OCCN(CC)CC)(c1ccccc1)c1ccccc1 | -20.2% (inactive)
COc1ccc(S(=O)(=O)Nc2ccc(F)cc2)c(C)c1C | -0.291% (inactive)
CC/C(O)=N\S(=O)(=O)c1ccc(N=NN(C)C)cc1 | 0% (inactive)
COc1ccc(N(CCC#N)S(=O)(=O)c2ccc(Cl)cc2)cc1 | 3.78% (inactive)
O=S1(=O)CCN(Cc2ccccc2)CC1 | -0.459% (inactive)
COc1ccc(NC(=O)C2(C)Cc3c(-c4cccc(NC(C)=O)c4)ccnc3O2)cc1OC (configuration not stated) | -4.36% (inactive)
Cc1cc(NC(=O)c2ccccc2C)no1 | 9.99% (inactive)
CC(=O)N1Cc2cc(C(=O)NCc3cccc(F)c3)nc(-c3cccc(C4=CCCCC4)c3)c2[C@H]1CCO | 0.697% (inactive)
Nc1nc2ncccn2c1-c1ccccc1 | 3.63% (inactive)
COc1ccc(C(=O)Nc2c(N)nc(SCC(=O)Nc3ccc(C(C)=O)cc3)[nH]c2=O)cc1 | -14.2% (inactive)
COC(=O)[C@@]1(Sc2ccc(C)cc2)CC(=O)N(c2cccc(SC)c2)[C@@H]1c1ccccc1 | -16.4% (inactive)
Cc1cc(OCc2cc(C(=O)NCc3cc(C(C)C)no3)no2)cc(C)c1Cl | 14% (inactive)
O=c1[nH]c2cccnc2n(CCNc2ncc(C(F)(F)F)cc2Cl)c1=O | 5.43% (inactive)
CCOC(=O)[C@]12CCCC=C1N(Cc1cccc3ccccc13)C(=O)[C@H](CC(=O)NCC13CC4CC(CC(C4)C1)C3)C2 | -14% (inactive)
Nc1nnnn1/N=C/c1cc([N+](=O)[O-])ccc1O | -65.9% (active)
Cc1cccc(C)c1NC(=O)C(c1ccc(C(F)(F)F)cc1)n1c(=O)c(-c2ccco2)nc2ccccc21 (configuration not stated) | -0.0756% (inactive)
Oc1ccc(N=Nc2nccs2)c(O)c1 | -77.5% (active)
C/C(=N\Nc1ccc(Cl)nn1)c1ccccc1O | -71.4% (active)
CCC(CC)C(C(=O)NC1CCCC1)N1CCN(c2cc(C)nc3ccccc23)CC1 (configuration not stated) | 0.151% (inactive)
COC(=O)C[C@H]1C=C[C@@H](NS(=O)(=O)c2ccc(C)cc2)[C@@H](CO)O1 | -7.03% (inactive)

SMILES | activity change
CCOc1ccc(NC(=S)N2CCCCCC2)cc1 | -13.8% (inactive)
Cc1ccc(S(=O)(=O)C2C(=O)NC3(C)CC2c2ccccc2O3)cc1 (configuration not stated) | 6.28% (inactive)
COc1ccc(CCn2c(=N)c(C(=O)NCc3ccco3)cc3c(=O)n4cccc(C)c4nc32)cc1 | -68.6% (active)
CCN(CC(=O)NC1CCS(=O)(=O)C1)S(=O)(=O)c1ccccc1 (configuration not stated) | 9.89% (inactive)
COc1ccc(C(C(=O)NCc2ccccc2)n2c(=O)c(-c3ccccc3)nc3ccccc32)cc1 (configuration not stated) | 0.529% (inactive)
CCC(c1nc2ccccc2[nH]1)n1c(=O)c(-c2cccs2)nc2ccccc21 (configuration not stated) | 9.68% (inactive)
Nc1nnnn1/N=C/c1cccc(Br)c1 | -1.52% (inactive)
COc1cccc(CN(C)C(=O)CC[C@H]2O[C@@H](n3cnc4c(NC(=O)c5ccccc5)ncnc43)[C@H](O)[C@@H]2O)c1 | -3.33% (inactive)
Nc1nonc1-n1nnc(C(=O)N/N=C\c2ccncc2)c1CN1CCCCC1 | -5.55% (inactive)
O=C(NCCN1C(=O)C2C3C=CC(C3)C2C1=O)Nc1ccccn1 (configuration not stated) | 2.02% (inactive)
Cc1ccc(S(=O)(=O)N(C)c2ccc(OCC(=O)OCc3ccc(C#N)cc3)cc2)cc1 | 5.43% (inactive)
Cc1ccc(S(=O)(=O)c2cc3c(=O)n4cccc(C)c4nc3n(CCc3ccccc3)c2=N)cc1C | 0.223% (inactive)
COc1ccc(/C=N/NC(=O)C2CC2)c(OC)c1OC | 3.31% (inactive)
CC(=NNC(=S)N1CCCCCC1)c1ccccn1 | -88.5% (active)
CCCCCCCCN1C(=O)[C@H](CC(=O)NCC23CC4CC(CC(C4)C2)C3)C[C@@]2(C(=O)OC)CCCCC=C12 | -0.139% (inactive)
NC(=S)NN=Cc1ccc(OC(=O)COc2cc(Cl)c(Cl)cc2Cl)cn1 | -93.5% (active)
O=C(c1ncn2c1c(=O)[nH]c1ccccc12)N1CCc2ccccc2C1 | -3.9% (inactive)
O=C(C(NS(=O)(=O)c1cccc2nsnc12)c1ccccc1)N1CCN(c2ccccc2)CC1 (configuration not stated) | -0.046% (inactive)
COCCCn1cc(CN2CC(N(C)C)CS2(=O)=O)nn1 (configuration not stated) | 15.9% (inactive)
Oc1ccc2nc(Cc3ccccc3)[nH]c2c1 | -2.17% (inactive)
COc1cc(N2CCCC2)c(OC)cc1/C=C(/C#N)c1cccc(Br)c1 | -67% (active)
CCN(CC(=O)Nc1ccc(NC(C)=O)cc1)C(=O)C1CC(=O)N(c2ccc3c(c2)OCCO3)C1 (configuration not stated) | -0.253% (inactive)

SMILES | activity change
COc1ccc(S(=O)(=O)N[C@@H]2C=C[C@@H](CC(=O)N3CCc4ccccc4C3)O[C@@H]2CO)cc1 | -3.17% (inactive)
O=C(CCN1C(=O)C2C3C=CC(C3)C2C1=O)Nc1ccccc1F (configuration not stated) | 2.72% (inactive)
NN=C(NN=Cc1ccccc1)c1ccccc1 | 15.8% (inactive)
CCOc1cc(N2CCOCC2)c(OCC)cc1NC(=O)c1ccc(C)s1 | -7.09% (inactive)
Cc1ccc(/C=N/NC(=O)CSc2nc3ccccc3o2)cc1 | -87.1% (active)
CSCCC(C(=O)NC(C)(C)C)n1c(-c2ccccc2)nc2ccccc21 (configuration not stated) | 7.41% (inactive)
COc1ccc(CC(=O)N/N=C(\C)c2ccccn2)cc1 | -85.5% (active)
CCCCCCCCN1C(=O)[C@H](CC(=O)NCc2cccc3ccccc23)C[C@@]2(C(=O)OC)CCCCC=C12 | 0.0747% (inactive)
CCOc1ccc(CN2CCN(Cc3ccon3)CC2CCO)cc1 (configuration not stated) | 5.89% (inactive)
CCCc1c(-c2ccccc2F)ncn1Cc1ccccc1OC | -11.2% (inactive)
Cc1ccccc1CN1C(=O)CSCC1(C)C(=O)Nc1c(C)cccc1C (configuration not stated) | -3.18% (inactive)
Fc1ccccc1Cc1ccc(Cl)nn1 | 4.04% (inactive)
Cc1ccc(/C=C/C(=O)OCC(=O)Nc2cccnc2Cl)cc1 | -0.924% (inactive)
CCCC[C@@H]1CN=C(N)N1CCc1cc(C(F)(F)F)cc(C(F)(F)F)c1 | 16.6% (inactive)
COC(=O)[C@@]12C[C@@H](CC(=O)N3CCC(c4ccccc4)CC3)C(=O)N(Cc3ccccc3)C1=CCC(C)(C)C2 | -15.9% (inactive)
CC(C)CCNC(=O)C(C)N(C(=O)Cn1nnc(-c2ccc(F)cc2)n1)C1CCCC1 (configuration not stated) | 4.65% (inactive)
Cc1cc([N+](=O)[O-])c(NC2CCCCC2)c([N+](=O)[O-])c1 | -69.3% (active)
CCOC(=O)[C@]12CCCC=C1N(CCC1=CCCCC1)C(=O)[C@H](CC(=O)N1CCSCC1)C2 | -5.61% (inactive)
CC(C)c1cc(Cn2c3ccccc3c(=O)n2C(C)Cn2cc(C3CC3)nn2)on1 (configuration not stated) | 4.06% (inactive)
COC(=O)c1ccc2nc(-c3cccc(Br)c3)c(Cc3ccccc3C(F)(F)F)n2c1 | -10.3% (inactive)
C/C(=N/Nc1ccc(Cl)cc1)c1cnnc(-c2ccccc2)n1 | 9.69% (inactive)
